# ± gives the standard deviation of the averaged measurements.
# Compound: CC(C)c1cccc(C(C)C)c1N1C(=O)c2ccc(O)cc2C1=O
# Assay: BioMAP readout fold decrease vs vehicle (vehicle/treated); higher = stronger decrease of the readout vs vehicle (values <1 mean increase)
# Procedure: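 BioSeek BioMAP human primary cell (co-)culture systems (3C, 4H, LPS, SAg, BE3C, CASM3C, hDFCGF, KF3CT) treated with 5HPP-33 at 1.48, 4.44, 13.3 and 40 µM. Read-outs are protein levels by ELISA, proliferation and SRB total protein. Duplicate rows per assay are averaged as replicates. Tested in ToxCast Phase II for this study; exposure time not stated.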
# 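Also: Co-cultures of keratinocytes, bronchial epithelial and smooth muscle cells, fibroblasts, HUVECs and PBMCs under stimuli like LPS, TNF-α, IFN-γ, IL-1β, TGF-β or EGF, SRB reflecting cytotoxicity.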
target,measurement,setting,value
4H_uPAR,BioMAP readout fold decrease,1.48 µM,1.2 ± 0.045
same,BioMAP readout fold decrease,4.44 µM,1.3 ± 0.038
same,BioMAP readout fold decrease,13.3 µM,1.361 ± 0.0024
same,BioMAP readout fold decrease,40 µM,2.33 ± 0.26
BE3C_uPA,BioMAP readout fold decrease,1.48 µM,1.07 ± 0.019
same,BioMAP readout fold decrease,4.44 µM,1.017 ± 0.0048
same,BioMAP readout fold decrease,13.3 µM,1.027 ± 0.0098
same,BioMAP readout fold decrease,40 µM,1.15 ± 0.042
BE3C_hLADR,BioMAP readout fold decrease,1.48 µM,0.985 ± 0.037
same,BioMAP readout fold decrease,4.44 µM,1.17 ± 0.015
same,BioMAP readout fold decrease,13.3 µM,1.72 ± 0.043
same,BioMAP readout fold decrease,40 µM,2.97 ± 0.053
3C_hLADR,BioMAP readout fold decrease,1.48 µM,1.04 ± 0.038
same,BioMAP readout fold decrease,4.44 µM,1.55 ± 0.048
same,BioMAP readout fold decrease,13.3 µM,4.27 ± 0.47
same,BioMAP readout fold decrease,40 µM,7.36 ± 0.11
CASM3C_uPAR,BioMAP readout fold decrease,1.48 µM,1.15 ± 0.1
same,BioMAP readout fold decrease,4.44 µM,1.21 ± 0.037
same,BioMAP readout fold decrease,13.3 µM,1.29 ± 0.05
same,BioMAP readout fold decrease,40 µM,2.6 ± 0.26
KF3CT_TIMP2,BioMAP readout fold decrease,1.48 µM,1 ± 0.025
same,BioMAP readout fold decrease,4.44 µM,0.978 ± 0.038
same,BioMAP readout fold decrease,13.3 µM,1.08 ± 0.075
same,BioMAP readout fold decrease,40 µM,2.5 ± 0.22
3C_uPAR,BioMAP readout fold decrease,1.48 µM,1.13 ± 0.03
same,BioMAP readout fold decrease,4.44 µM,1.15 ± 0.053
same,BioMAP readout fold decrease,13.3 µM,1.43 ± 0.1
same,BioMAP readout fold decrease,40 µM,2.6 ± 0.15
SAg_CD38,BioMAP readout fold decrease,1.48 µM,1.01 ± 0.025
same,BioMAP readout fold decrease,4.44 µM,1.34 ± 0.061
same,BioMAP readout fold decrease,13.3 µM,2.26 ± 0.16
same,BioMAP readout fold decrease,40 µM,5.07 ± 0.81
4H_Eotaxin3,BioMAP readout fold decrease,1.48 µM,0.9561 ± 0.0065
same,BioMAP readout fold decrease,4.44 µM,0.875 ± 0.022
same,BioMAP readout fold decrease,13.3 µM,1.02 ± 0.032
same,BioMAP readout fold decrease,40 µM,4.62 ± 0.098
SAg_Eselectin,BioMAP readout fold decrease,1.48 µM,1.14 ± 0.027
same,BioMAP readout fold decrease,4.44 µM,1.02 ± 0.041
same,BioMAP readout fold decrease,13.3 µM,1.14 ± 0.087
same,BioMAP readout fold decrease,40 µM,3.92 ± 0.27

# Reference: the supplement of paper PMC3616981
